Bioassay records from PubChem BioAssay.
TDP1 cell noCPT: qHTS for Inhibitors of human tyrosyl-DNA phosphodiesterase 1 (TDP1): qHTS in cells in absence of CPT. Potency, µM (highest dose often 46.2 µM), for the others: at the highest dose activity change, negative = growth inhibition, most hits filed as inhibitors. DT40 Tdp1-/- hTDP1 cells, no CPT, ATP luminescence, 48 h. 420,000 tested, 15% active; also: % is scaled to controls: 0 for no effect and ±100 for the full control effect; nearly all actives have a fitted effect of over 55% in size
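Growth kinetics read by CellTiter-Glo luminescence after ≥48 hr at 37 °C. Cells: DT40 Tdp1-/- stably carrying human TDP1, 400 per well, compound exposure in the absence of CPT (DMSO vehicle).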
TDP1 block: inhibitors of human tyrosyl-DNA phosphodiesterase TDP1; AID 485290; Potency, µM (highest dose often 130 µM), for the others: top-dose activity change, negative = inhibition, hits mostly inhibitors; recombinant TDP1, AlphaScreen DNA substrate cleavage; 350,000 tested, 0.28% active; also: % is scaled to controls: 0 for no effect and ±100 for the full control effect; nearly all actives have a fitted effect of over 40% in size
Target sequence (Q9NUW8 whole entry, looked up): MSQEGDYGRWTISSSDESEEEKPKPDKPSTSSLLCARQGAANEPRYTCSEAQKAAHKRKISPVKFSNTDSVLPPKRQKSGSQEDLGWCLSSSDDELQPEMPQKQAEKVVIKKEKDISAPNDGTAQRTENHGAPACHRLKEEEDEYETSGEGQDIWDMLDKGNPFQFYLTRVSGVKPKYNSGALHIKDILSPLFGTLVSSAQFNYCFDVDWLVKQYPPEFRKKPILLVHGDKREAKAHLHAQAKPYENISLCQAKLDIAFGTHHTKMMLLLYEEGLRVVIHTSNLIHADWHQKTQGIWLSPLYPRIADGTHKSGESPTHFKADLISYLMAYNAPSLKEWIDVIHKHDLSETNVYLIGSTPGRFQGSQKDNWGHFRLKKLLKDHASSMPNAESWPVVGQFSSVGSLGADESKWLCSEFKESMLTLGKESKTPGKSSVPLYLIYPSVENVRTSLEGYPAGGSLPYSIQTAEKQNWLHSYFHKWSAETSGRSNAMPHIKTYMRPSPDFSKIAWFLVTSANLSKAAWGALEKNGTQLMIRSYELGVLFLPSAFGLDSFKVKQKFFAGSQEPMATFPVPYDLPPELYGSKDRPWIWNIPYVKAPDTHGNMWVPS
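E. coli-derived human Tdp1, 1 nM final. Cpd preinc 15 min RT; substrate 15 nM final, 5 min RT; AS bead mix 10 ug/ml final, 10 min RT. Signal loss = tyrosine-FITC cleavage. No-enzyme wells = max signal.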
TDP1 cell CPT: growth inhibition of DT40 Tdp1-/-;hTDP1 cells with camptothecin (screen for TDP1 inhibitors) | chicken DT40 Tdp1-/-;hTDP1 cells + 20 nM CPT, ATP luminescence, 48 h | Potency, µM (doses to about 46.2 µM), for inactives: top-dose activity change, negative = growth inhibition, actives largely listed as inhibitors | 420,000 tested, 12% active | AID 686979; also: % is scaled to controls: 0 for no effect and ±100 for the full control effect; nearly all actives have a fitted effect of over 55% in size
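Cell growth measured by CellTiter-Glo luminescence after a minimum 48 h, 37 C compound exposure with 20 nM CPT in Tdp1-knockout DT40 cells stably expressing hTDP1, seeded 400/well; qHTS titration format.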
ClpP mod: qHTS Assay for Activators of ClpP. AID 651965, 2013. ATP-dependent Clp protease proteolytic subunit (Bacillus subtilis (strain 168)), P80244. Potency, µM (doses to about 57.5 µM), inactives show at the top dose activity change, negative = active. purified B. subtilis ClpP, FRET peptide cleavage, 20 min. 340,000 tested, 1.9% active; active = well fitted falling curve with a large enough effect; inconclusive = small, poorly fitted or top-dose-only effect; inactive = no such curve, though single readings can be large or run the other way; also: the source files actives as falling curves though it sought activators and does not explain the sign; nearly all actives have a fitted effect of over 65% in size
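Purified B. subtilis ClpP, 10 microg/mL final in Tris/HCl pH8 with KCl, BSA, glycerol and Tween-20, cleaved an Abz/nitrotyrosine-quenched decapeptide. Fluorescence (ex 320, em 430) was read at 0 and 20 min at room temperature. Delta was normalized to 5.8 microM ADEP and DMSO/no-enzyme controls.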
* marks the source's active call; other numbers are inactive results; [ ] = remark or other dose. This is a sample that favours compounds with a hit; in the whole collection about 17% have one here. Unless noted, calls follow the shape of the dose curve; as a rule, active = well fitted curve in the direction sought with a large enough effect; inconclusive = small, poorly fitted or top-dose-only effect, or another doubt; inactive = no such curve, though single readings can be large; an effect the other way counts as inactive or inconclusive. Potency is read from the fitted curve at half-maximal effect.

For CCCCCCc1cc2cc(C(=O)Nc3ccccc3)c(=O)oc2cc1O the results were TDP1 cell noCPT 3.7µM*, TDP1 block 5%, TDP1 cell CPT 3.3µM* and ClpP mod -1%.
COC(=O)CC1N(S(=O)(=O)c2ccc(C)cc2)c2ccccc2C1(C(=O)OC)C(=O)OC (configuration not stated) was read as TDP1 cell noCPT inconclusive, TDP1 cell CPT 26µM* and ClpP mod 1%.
For O=C(CNc1cccc(S(=O)(=O)N2CCCCC2)c1)Nc1cccc(F)c1 the results were TDP1 cell noCPT inconclusive, TDP1 block -7%, TDP1 cell CPT -27% and ClpP mod -5%.
`COc1ccc(-c2nc(CN3CCCC(C(=O)NC4CCCC4)C3)c(C)o2)cc1` (configuration not stated) gave TDP1 cell noCPT inconclusive, TDP1 block 5%, TDP1 cell CPT inconclusive and ClpP mod -8%.
Screening C[C@@H](C[C@@H](O)[C@H](O)C(C)(C)O)[C@@H]1CC[C@]2(C)C3=CC[C@H]4C(C)(C)C(=O)CC[C@]4(C)[C@H]3CC[C@@]12C returned TDP1 cell noCPT 6.5µM*, TDP1 block 5%, TDP1 cell CPT 7.3µM* and ClpP mod 3%.
Screening CS(=O)(=O)c1ccc(NC(=O)COc2ccccc2C(=O)Nc2ccccc2)cc1 returned TDP1 cell noCPT inconclusive, TDP1 cell CPT 20µM* and ClpP mod 1%.
`CCOc1cc(C(=O)N2CC(=O)Nc3ccc(C)cc3C2c2ccccc2)cc(OCC)c1OCC` (configuration not stated) gave TDP1 cell noCPT 21µM*, TDP1 block 3%, TDP1 cell CPT 18µM* and ClpP mod 0%.
Cc1c(N/N=C(\C#N)C(=O)c2ccccc2)c(=O)n(-c2ccccc2)n1C was read as TDP1 cell noCPT 3.3µM*, TDP1 block -3% and TDP1 cell CPT 2.9µM*.
For COc1ccc(-c2onc(C)c2C)cc1S(=O)(=O)N1CCN(c2cc(C)ccc2C)CC1 the results were TDP1 cell noCPT 21µM*, TDP1 block 0%, TDP1 cell CPT inconclusive and ClpP mod -1%.
For Cc1cn2c(=O)cc(COc3cccc(NC(=O)c4ccccc4C)c3)nc2s1 the results were TDP1 cell noCPT inconclusive, TDP1 block 1%, TDP1 cell CPT -21% and ClpP mod -5%.
For CC(C)=CCCC(C)CN1CCC(N2CCC(C(=O)NC(C)C)CC2)CC1 (configuration not stated) the results were TDP1 cell noCPT 16µM*, TDP1 block -11%, TDP1 cell CPT 23µM* and ClpP mod -3%.
Screening COc1cc(/C=C(/C#N)c2nc3ccccc3[nH]2)ccc1OCC(=O)Nc1ccccc1C returned TDP1 cell noCPT 6.5µM*, TDP1 block 1%, TDP1 cell CPT 3.3µM* and ClpP mod 2%.
COc1ccc(-c2cc(C(=O)Nc3cc(C)nn3-c3ccccc3)no2)cc1OC was read as TDP1 cell noCPT 21%, TDP1 block -3%, TDP1 cell CPT -4% and ClpP mod 0%.
O=C(c1ccco1)N1CCN(Cc2cccc([N+](=O)[O-])c2)CC1 was read as TDP1 cell noCPT 3%, TDP1 block -6%, TDP1 cell CPT -22% and ClpP mod 0%.
For c1nc(NCc2ccc3c(c2)OCO3)c2[nH]cnc2n1 the results were TDP1 cell noCPT inconclusive, TDP1 block 1%, TDP1 cell CPT inconclusive and ClpP mod 0%.
For CCc1ccccc1NC(=O)Nc1cc(C(=O)NCc2ccc(OC)cc2)ccc1N1CCCC1 the results were TDP1 cell noCPT 9.2µM*, TDP1 block 4%, TDP1 cell CPT 12µM* and ClpP mod -3%.
Screening COC(=O)C1(C(=O)OC)C[C@H]2CON=C2[C@H]1c1ccccc1 returned TDP1 block 8%.
Screening O=C(/C=C/c1ccc2c(c1)OCO2)NCc1ccco1 returned TDP1 cell noCPT -18%, TDP1 block -5%, TDP1 cell CPT 4% and ClpP mod 28µM*.
`CCc1nc2c(OCC(=O)N3CCOCC3)cccn2c1N(C=O)Cc1ccccc1` gave TDP1 cell noCPT -3%, TDP1 cell CPT -6% and ClpP mod -1%.
`COc1cccc(C(=O)Nc2c(C(=O)Nc3ccc(F)cc3)oc3ccccc23)c1OC` gave TDP1 cell noCPT inconclusive, TDP1 block 1%, TDP1 cell CPT -11% and ClpP mod -7%.
Screening CC1=C(c2ccc(C)cc2)S(=O)(=O)N(Cc2ccc(C(=O)Nc3ccc(F)cc3C)cc2)C1=O returned TDP1 cell noCPT 5.2µM*, TDP1 block 8%, TDP1 cell CPT 5.8µM* and ClpP mod -15%.
`CN(CCOc1ccccc1)C(=O)c1cc(S(=O)(=O)N2CCOCC2)ccc1Cl` gave TDP1 cell noCPT inconclusive, TDP1 cell CPT -18% and ClpP mod -2%.
Screening O=C(Nc1cccc(C(F)(F)F)c1)c1sc(Cl)nc1C(F)(F)F returned TDP1 cell noCPT 10µM*, TDP1 cell CPT 16µM* and ClpP mod -4%.
`CC(C)(C)c1ccc(-c2nc3n(c(=O)c2C#N)CCS3)cc1` gave TDP1 cell noCPT inconclusive, TDP1 block -1% and TDP1 cell CPT 14%.
Screening CCOc1ccc(C2C(C(=O)Nc3ccccc3OC)=C(C)Nc3c(C(=O)Nc4cccc(C)c4)cnn32)cc1 (configuration not stated) returned TDP1 cell noCPT inconclusive, TDP1 block 1%, TDP1 cell CPT inconclusive and ClpP mod inconclusive.
Cc1ccc(CNC(=O)c2cc(S(=O)(=O)N3CCCCCC3)cn2C)cc1 was read as TDP1 cell noCPT -29%, TDP1 block 4%, TDP1 cell CPT -24% and ClpP mod 0%.
Screening CC1(C)C=Cc2c(ccc3c2OC[C@H](c2ccc(O)cc2O)C3)O1 returned TDP1 cell noCPT inconclusive, TDP1 block 6%, TDP1 cell CPT 13µM* and ClpP mod -1%.
`CCOC(=O)c1c(C)[nH]c(C)c1S(=O)(=O)N(C)CC(=O)Nc1ccc(C)c(N(C)C)c1` gave TDP1 cell noCPT -17%, TDP1 block 5%, TDP1 cell CPT -22% and ClpP mod -1%.
For COc1ccc(Cn2c(C3CC3)nc3ccc(NC(=O)C4CC4)cc3c2=O)cc1 the results were TDP1 cell noCPT inconclusive, TDP1 block 7%, TDP1 cell CPT -24% and ClpP mod inconclusive.
`Cc1cc2nc3c(=O)[nH]c(=O)[nH]c3nc2c([N+](=O)[O-])c1N` gave TDP1 cell noCPT -13%, TDP1 block 40µM* and TDP1 cell CPT -23%.
N#Cc1cccc(NC(=O)Nc2cccs2)c1 was read as TDP1 cell noCPT 16µM*, TDP1 block 2%, TDP1 cell CPT inconclusive and ClpP mod -1%.
